Screens: PubChem, National Center for Advancing Translational Sciences (NCATS)
WRN inhibitor: blocks human WRN helicase; Q14191; WRN helicase unwinding, fluorescent forked duplex, kinetic; Potency, µM (titrated, usually from 114 µM), inactives show at the top dose activity change, negative = inhibition, hits mostly inhibitors; actives 0.46% (n = 360,000); AID 651768; note: nearly all actives have a fitted effect of over 55% in size
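Primary qHTS, 1536-well format. 20 nM WRN + compound, 15 min RT; start with 100 nM forked fluorophore/quencher duplex, 2 mM ATP (final); kinetic read ex 525/em 598 nm.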
L3MBTL1 block: blocks human L3MBTL1; Q9Y468; AlphaScreen L3MBTL1–H3K9me1 peptide binding; Potency, µM (titrated, usually from 57.1 µM), without a hit: at the top dose activity, negative = inhibition, usual class: inhibitors; actives 0.66% (n = 230,000); note: nearly all actives have a fitted effect of over 60% in size
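Displacement of a biotinylated histone H3(1-15) peptide monomethylated at Lys9 (75 nM) from L3MBTL1 (50 nM) was measured by AlphaScreen after a 30 min room-temperature compound incubation; cefsulodin titration served as intraplate control.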
RECQ1 inh-1: blocks DNA unwinding by human RECQ1; P46063; RECQ1 DNA unwinding, red fluorescence kinetic read; Potency, µM (titrated, usually from 57.3 µM), without a hit: at the top dose activity, negative = inhibition, usual class: inhibitors; actives 0.54% (n = 240,000); AID 2549;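 note: plate controls were vehicle for no effect and no enzyme for full effect; nearly all actives have a fitted effect of over 30% in size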
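RECQ1T1 50 nM; forked duplex (20 bp + 30-nt ss tails) 200 nM, ATP 2 mM final; pH 8.0, 2 mM MgCl2, 2.5 ug/ml poly(dI-dC); 15 min compound preincubation; discontinuous kinetic read over 2 h at RT.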
BLM helicase inh: blocks DNA unwinding by human BLM helicase; Potency, µM (series often up to 56.1 µM), inactives show top-dose activity change, negative = inhibition, most hits filed as inhibitors; P54132; recombinant BLM DNA unwinding, fluorescence dequenching; actives 0.2% (n = 350,000);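 note: plate controls were vehicle for no effect and no enzyme for full effect; nearly all actives have a fitted effect of over 35% in size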
FEN1 inh: blocks human flap endonuclease 1; AID 588795; Potency, µM (doses to about 114 µM), for the others: top-dose activity change, negative = inhibition, hits mostly inhibitors; actives 0.35% (n = 390,000); P39748; Recombinant FEN1 flap cleavage, fluorescence, 15 min; note: nearly all actives have a fitted effect of over 65% in size
Target sequence (P39748 whole entry, looked up): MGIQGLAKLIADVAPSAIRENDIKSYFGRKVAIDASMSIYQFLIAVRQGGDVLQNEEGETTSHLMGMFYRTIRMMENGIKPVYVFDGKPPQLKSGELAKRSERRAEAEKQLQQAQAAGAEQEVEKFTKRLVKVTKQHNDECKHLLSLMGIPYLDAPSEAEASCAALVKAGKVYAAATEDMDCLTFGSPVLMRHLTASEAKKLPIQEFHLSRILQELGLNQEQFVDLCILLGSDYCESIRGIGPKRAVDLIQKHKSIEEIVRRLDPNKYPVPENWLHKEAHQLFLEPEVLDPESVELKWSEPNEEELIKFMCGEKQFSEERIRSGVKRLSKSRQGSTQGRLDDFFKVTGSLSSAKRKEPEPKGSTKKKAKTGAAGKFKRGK
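Read-out was taken twice, immediately and after 15 min, following addition of 50 nM substrate to 10 nM FEN1 that had sat with test compound for 15 min at room temperature. Curves came from a four-parameter Hill model.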
RECQ1 conf: confirmation of human RECQ1 helicase inhibitors. AID 2708. actives 28% (n = 610). RECQ1 helicase DNA unwinding, fluorescence. shares compounds with RECQ1 inh-1. Potency, µM (highest dose often 229 µM), without a hit: at the highest dose activity change, negative = inhibition, actives largely listed as inhibitors; note: nearly all actives have a fitted effect of over 45% in size
ADP FP counter: counter-screen for RECQ1 inhibitors: ADP displacement; shares compounds with RECQ1 inh-1; ADP fluorescence polarization displacement counterscreen; Potency, µM (doses to about 228 µM), without a hit: at the top dose activity change, negative = inhibition, most hits filed as inhibitors; actives 27% (n = 530); AID 2711; note: nearly all actives have a fitted effect of over 45% in size
RECQ1 inh-2: confirmation of human RECQ1 helicase inhibitors. shares compounds with RECQ1 inh-1. recombinant RECQ1 DNA unwinding, red fluorescence. Potency, µM (series often up to 119 µM), inactives show top-dose activity, negative = inhibition, usual class: inhibitors. actives 15% (n = 1,100). AID 504841; note: nearly all actives have a fitted effect of over 50% in size
Numbers without * were called inactive; i = inactive; u = inconclusive; x = no result shown; ! = not confirmed by another sample; [ ] = remark or other dose. Rows were chosen to be rich in hits. Some 0.99% of all compounds tested hit in one or more screens of this group. Calls come from the whole dose curve; as a rule, active = well fitted curve in the direction sought with a large enough effect; inconclusive = small, poorly fitted or top-dose-only effect, or another doubt; inactive = no such curve, though single readings can be large; an effect the other way counts as inactive or inconclusive. Unless noted, % is set by controls: 0 for no effect and ±100 for the full control effect; potency is the fitted concentration of half-maximal effect.

SMILES	WRN inhibitor	L3MBTL1 block	RECQ1 inh-1	BLM helicase inh	FEN1 inh	RECQ1 inh-2	others
Cc1ccc(CN(C(=O)COc2ccc([N+](=O)[O-])cc2)c2ccccn2)o1	x	x	x	-2%	15%	x
CCCN1C(=O)/C(=C/c2ccc(C)o2)SC1=Nc1ccc(OC)cc1	-12%	-15%	u	-6%	-3%	-26%
O=C(CSCc1cccc(Br)c1)N=Nc1c(O)[nH]c2ccccc12	-2%	-7%	i	-11%	-20%	x
O=C(Nc1cccc(Br)c1)C1CCCC1	-8%	x	x	x	-3%	x
COC(=O)CCCC1=CC2=CC(=O)C(C)(OC(=O)c3cccs3)C(=O)C2=CO1 (centres undefined)	x	x	u	-10%	x	u
Cc1ccc(/C=C2/SC(=O)NC2=S)o1	40µM*	x	18µM*	-12%	40µM*	u	RECQ1 conf=13%[114 µM];ADP FP counter=35µM*
O=C(COC(=O)c1ccc(S(=O)(=O)N2CCCCC2)cc1)NC1CCCCC1	12%	x	x	x	x	x
COc1ccccc1-n1c(SCC(=O)Nc2ccccc2C)nc(O)cc1=O	-13%[57.1 µM]	-1%	10µM*	-16%	8%	-7%	RECQ1 conf=11%[114 µM];ADP FP counter=12%[91.9 µM]
C=CCN1C(=O)CS/C1=C(\C#N)S(=O)(=O)c1ccc(C)cc1	u	x	20µM*	-10%	-12%	u
CN(C)c1cc(Nc2ccc(O)cc2)c([N+](=O)[O-])c2nonc12	7%	x	-1%	-1%	-1%	x
COc1ccc(C(=O)N2CCOCC2c2cc(C(=O)NCc3ccccc3)no2)cc1 (centres undefined)	1%[57.1 µM]	x	x	x	x	x
O=C(O)c1ccc(/C=C2\SC(=S)N(Nc3ccccc3)C2=O)cc1	1%[11.6 µM]	-18%	0%	1%	-5%	x
O=C(CN(Cc1ccccc1)S(=O)(=O)c1ccccc1)N/N=C/c1ccccc1[N+](=O)[O-]	-12%	-5%	-8%	-8%	-20%	x	RECQ1 conf=1%;ADP FP counter=8%
O=C(c1ccccc1)N1CCCc2ccccc21	-6%	-3%	2%	-4%	3%	x
Cc1ccc(CSC2=Nc3ccccc3C3=NC(CC(=O)NCc4ccco4)C(=O)N23)cc1 (centres undefined)	-20%	u	u	2%	-13%	u
CCOc1ccc(NC(=O)C(CC(=O)O)Cc2ccc(Br)cc2)cc1 (centres undefined)	-24%	x	x	-2%	3%	x
Cc1oc2c(C)c3oc(=O)c(CCC(=O)N4CCC(C(=O)NCCC(=O)O)(c5ccccc5)CC4)c(C)c3cc2c1C	-6%	x	x	-1%	-14%	x
CN1/C(=C\C(=O)COC(=O)Cn2nnc(-c3ccccc3)n2)C(C)(C)c2ccccc21	50µM*	-1%	u	-15%	u	45µM*
O=C(O)Cn1cc2c(n1)CCCC2	5%	11%	-1%	-1%	4%	x
NS(=O)(=O)c1ccc(CCNC(=O)CSc2nc3ccsc3c(=O)n2CCCCCC(=O)O)cc1	-8%	x	-1%	-8%	12%	x	RECQ1 conf=14%;ADP FP counter=-8%
O=C(COC(=O)CCNS(=O)(=O)c1cccc(C(F)(F)F)c1)NC(=O)NC1CCCCC1	-5%	x	-11%	-6%	-7%	x
N=C1/C(=C\c2ccc(SCc3ccco3)o2)C(=O)N=C2SC=NN12	56µM*	-29%	8.9µM*	-6%	u	u
COc1ccc(NC(=O)C2(C)CCN2Cc2ccc(OC)c3ccccc23)cc1OC (centres undefined)	-5%	x	x	x	x	x
O=C1C(=Cc2ccc(Br)o2)C(=O)c2ccccc21	8.9µM*	3.2µM*	8.9µM*	-2%	14µM*	x	RECQ1 conf=u
Cn1c(N)c(C(=O)COC(=O)CC(NC(=O)c2ccccc2Cl)c2ccccc2)c(=O)n(C)c1=O (centres undefined)	-4%	8%	-14%	-2%	4%	x	RECQ1 conf=8%;ADP FP counter=4%
SMILES	WRN inhibitor	L3MBTL1 block	RECQ1 inh-1	BLM helicase inh	FEN1 inh	RECQ1 inh-2	others
CNC[C@H](O)c1ccc(O)c(O)c1	x	u	18µM*!	-3%	x	x	RECQ1 conf=u;ADP FP counter=14µM*
Cn1nc(C(=O)Nc2nc3ccccc3[nH]2)c2ccccc2c1=O	-7%	-3%	u	-15%	-15%	u
O=C(NCc1ccccc1)C1=C[C@H](c2csc3ccccc23)C[C@H](OCCCCO)O1	7%	-6%	-22%	-12%	8%	x
Cc1cc2c(NC(=O)Nc3ccccc3)cccc2nn1	0%	-23%	u	6%	-6%	0%
COc1cc(/C=C2\SC(=S)N(c3cccnc3)C2=O)ccc1O	u	x	13%	0%	-25%	x
C#CCN1C(=O)S/C(=C/C=C/c2ccc(N(C)C)cc2)C1=O	35µM*	u	25µM*	u	u	18µM*
Cc1ccc(-n2nnc(-c3nccs3)n2)cc1	8%	22%	0.89µM*	3%	-8%	0%	RECQ1 conf=12%[114 µM];ADP FP counter=32%[91.9 µM]
O=C(COC(=O)c1ccc(S(=O)(=O)N2CCc3ccccc3C2)cc1)NC1CCS(=O)(=O)C1 (centres undefined)	-20%	-13%	u	-3%	1%	u
Cc1ccc(NS(=O)(=O)c2cc([N+](=O)[O-])ccc2NNC(=S)Nc2cc(C)ccc2C)c(C)c1	-23%	u	-17%	-13%	-16%	x
CCCCn1c(NC(=O)c2ccccc2)nc2ccccc21	-18%	2%	-4%	-7%	-24%	x
CC(C)c1ccc(N(CC(=O)Nc2ccc(S(=O)(=O)N3CCOCC3)cc2)S(C)(=O)=O)cc1	-3%	x	-7%	-11%	7%	x
O=C(NC(Cc1ccccc1)C(=O)O)c1ccc(S(=O)(=O)N2CCCCC2)cc1 (centres undefined)	-1%	x	-4%	3%	0%	x	RECQ1 conf=12%;ADP FP counter=u
Cc1ccc(N2C(=O)N(CC(=O)NCc3ccccc3Cl)C(=O)C2C)cc1 (centres undefined)	-11%	8%	-2%	-4%	0%	x
CC(=O)C(Sc1ccc2nnc(-c3ccc(C)cc3)n2n1)C(C)=O	-1%	-12%	u	-6%	-20%	u
C=C(CO)C1Cc2cc(C(C)=O)ccc2O1 (centres undefined)	-33%	x	u	-7%	u	u
O=C(O)CCC(=O)N1CCc2cc(S(=O)(=O)NCc3cccs3)ccc21	-9%	0%	-2%	-2%	-8%	x	RECQ1 conf=7%;ADP FP counter=-1%
CC(N)(Cc1ccc(O)cc1)C(=O)O (centres undefined)	x	x	i	x	x	x
